40 compounds from PubChem BioAssay (NCI) can be followed below.

Structures are written as SMILES. Values joined by “and” are separate entries in the source; they are usually repeats but may differ in a detail not shown here. Equal values may be shown once. The panel holds about 83,000 compounds, 20% with a hit somewhere; the sample as a whole holds those more often.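 Results are percent growth after 48 hours of single-concentration exposure. 100 means growth as in untreated cells, lower positive values show inhibition; negative values down to -100 show cell death.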 Active and inactive are the calls of the source. The calls were made as follows: active = growth percent below 10; inactive = the rest.

In the test the test system is MDA-MB-468 breast. As to the kind of experiment: NCI-60 one-dose screen, 48 h (100 = growth as untreated, 0 = no growth, -100 = all killed). To be noted: 10 µM unless noted.
Regarding `C#CCOc1cccc(Nc2ncnc3c(NC(=O)C=C)cccc23)c1`, the growth is -15.2% (active).
In the case of `CCn1c(=S)[nH]c2c(=O)n(C)c(=O)n(C)c21`, the growth is 100% (inactive).
For the compound `Cc1cc(N2CCC(N3CCCC3)CC2)nc(/N=C(\N)Nc2ccc(Cl)c(Cl)c2)n1`, the growth is -81.4% (active).
Regarding `C/C(=N/Nc1nc2ccccc2n1C)c1ccccn1`, the growth is -41.9% (active).
For `CCN(CC)CC(O)CNc1c2ccc([N+](=O)[O-])cc2nc2cc(OC)c(OC)cc12` (stereo not given), the growth is -44.5% (active).
To `CCCCCCCN(CCCCCCC)C(=N)c1ccnc2ccccc12` belongs -83.5% (active); to `O=C(C(=O)N1CCCCC1)c1ccc(OC2OC(CO)C(O)C(O)C2O)cc1` (stereo not given), 100% (inactive); to `CC(=O)c1cc2c(N)c(C(=O)Nc3ccccc3)sc2nc1C`, 24.3% (inactive).
To `CC12CCCC(CC(=O)c3[nH]c4ccccc4c31)C2` (stereo not given) belongs -47.5% (active); to `COc1ccc(NC(=O)c2sc3nc4c(cc3c2N)C(O)CCC4)cc1` (stereo not given), 92.2% (inactive).
The same measure for `O=C(c1ccc(O)c(C(=O)N2Cc3ccc(OCCC[P+](c4ccccc4)(c4ccccc4)c4ccccc4)cc3C2)c1)N1Cc2cccc(F)c2C1`: 2.97% (active).
As to `C=C1C(=O)O[C@H]2[C@H]1CC/C(COC(=O)c1cc3ccccc3o1)=C\CC[C@@]1(C)O[C@@H]21`, the growth was -71.2% (active).
On to `CC(=O)C1=C(C)NC(NNc2ccccc2)=NC1c1ccc([N+](=O)[O-])cc1` (stereo not given), for which the growth is 92.3% (inactive).
Regarding `N#C/C(=N\Nc1ccc(F)cc1)C(=O)Nc1cc(-c2ccccc2)nn1-c1ccccc1`, the growth is -21% (active).
In the case of `CC(CN1CCN(CC(C)Nc2ccnc3cc(Cl)ccc23)CC1)Nc1ccnc2cc(Cl)ccc12` (stereo not given), the growth is -62.8% (active).
For the compound `COc1ccc(-c2nc(/C=N/Nc3cc(C)nc4ccc(Br)cc34)c(C)o2)cc1`, the growth is -78.9% (active).
Regarding `Fc1ccc(Nc2nc(Nc3ccc(-c4nc5ccccc5[nH]4)cc3)c3cn[nH]c3n2)cc1`, the growth is -22.1% (active).
`CCOC(=O)c1c(C(=O)OCC)c2cc(-c3ccn4c(C(=O)c5ccccc5)c(C(=O)OCC)c(C(=O)OCC)c4c3)ccn2c1C(=O)c1ccccc1`: the growth is 106% (inactive).
Take `O=Cc1c(O)c2ccccc2[nH]c1=O`: the growth is 94.5% (inactive).
With `CCOC(=O)/C(C#N)=C\c1c[nH]c2ccccc12`, the growth was 97.4% (inactive).
Regarding `CCCCCCCC(=O)Nc1nc2[nH]c(CN3CCN(Cc4cccc(I)c4)CC3)c(CN3CCN(Cc4cccc(I)c4)CC3)c2c(=O)[nH]1`, the growth is -85.6% (active).
Consider `O=C(NOCCO)c1ccc2cncn2c1Nc1ccc(I)cc1F`, for which the growth is 107% (inactive).
The same measure for `Cc1cc(S(=O)(=O)/N=C(\N)n2nc(C)c(C)c2C)c(SCc2ccccc2)cc1Cl`: 66% (inactive); for `CCOC(=O)/C=C1\S/C(=N\Nc2cc(=O)[nH]c3ccc(OC)cc23)N(c2ccccc2)C1=O`: 101% (inactive).
Regarding `CC(=O)O[C@@H]1C[C@]2(C)[C@H]3[C@H](O)C[C@@H]4C5=CC(C)(C)CC[C@]5(C)CC[C@@]4(C)[C@]3(C)CC[C@H]2C(C)(C)[C@H]1O`, the growth is 116% (inactive).
Take `CC(=O)Oc1ccccc1C(=O)/C=C/c1cccc([N+](=O)[O-])c1`: the growth was 61.2% (inactive).
With `CCCCCC(C)c1ccc(O)c(C)c1` (stereo not given), the growth is 101% (inactive).
In the case of `O=C(CCCCCCN1CC(=O)N2[C@@H](c3ccccc3Br)c3[nH]c4ccccc4c3C[C@H]2C1=O)NO`, the growth was 36.2% (inactive).
The same measure for `CN1CCN(Cc2ccc(NC(=O)c3cncc(C#Cc4ncc5ccccn45)c3)cc2C(F)(F)F)CC1`: 36.5% (inactive); for `Cc1nc2sccn2c1-c1csc(Nc2cccc(Cl)c2C)n1`: -13% (active); for `Cc1ccc(C2=NN(C)C(=O)C3(CCCC3)C2)cc1`: 98.7% (inactive).
For `CCOC(=O)C1(C)CCCC1N` (stereo not given), the growth was 99.2% (inactive).
As to `Cc1ccc(NCCN(C)CC(C)O)c2c(=O)c3ccc(Cl)cc3sc12` (stereo not given), the growth is -2.72% (active).
In the case of `O=C(Nc1cccc2ccccc12)c1cc2ccccc2cc1O`, the growth is -17.6% (active).
Turning to `CC(=O)c1c(C)nc(-c2cc(C)cc(Cl)c2)nc1-c1cccc(Oc2ccccc2)c1`, the growth is 60.8% (inactive).
To `Cc1c(C(=O)O)nnn1-c1nccs1` belongs 107% (inactive); to `COc1cc(NCCCCCNC(C)C)c2ncccc2c1`, 87.6% (inactive) and 39.1% (inactive).
On to `CC(C)OCC1CO1` (stereo not given), for which the growth was 108% (inactive).
Take `COc1ccc(-c2nc(-c3nc4ccc(C)cc4[nH]3)cc3c2[nH]c2ccccc23)cc1`: the growth was 48.8% (inactive).
For `O=C(c1ccc(Cl)cc1)C1C(c2ccccc2)C1[N+](=O)[O-]` (stereo not given), the growth was 111% (inactive).
